Compounds with a hit are over-represented: about 4.1% of the library has one in this group of screens.
TIM10 inh = inhibits growth of TIM10 yeast strain | S. cerevisiae TIM10 strain growth, BacTiter-Glo luminescence, 24 h | inhibition, % at 10 µM | actives 1.4% (n = 330,000);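 active = inhibition of 40% or more at the single tested concentration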;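 also: wild-type TIM10 isogenic control strain grown at permissive 25 °C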
tim10-1 inh = tim10-1 yeast growth inhibition | S. cerevisiae tim10-1 ts strain growth, BacTiter-Glo, 24 h | actives 2.2% (n = 330,000) | inhibition, % at 20 µM;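 active = inhibition of at least 40%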;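 also: mutant grown at 25 °C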
NALP1 inh = inhibitors of NALP1 inflammasome in yeast. actives 0.61% (n = 280,000). S. cerevisiae NALP1/ASC/caspase-1 growth, X-gal OD620, 72 h. inhibition, % at 10 µM; in the data active = inhibition mostly above about 24%, no sharp cut-off; inactive = mostly below about 32%
PfHsp90 yeast 2 = growth inhibition of yeast expressing Plasmodium Hsp90. S. cerevisiae expressing PfHsp90, BacTiter-Glo ATP, 48 h; yeast lacking PDR1 and PDR3 efflux regulators. inhibition, % at 9.4 µM. actives 0.32% (n = 310,000). AID 504621;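 active = every replicate shows inhibition above about 80%, whatever the replicate mean, limit read from the data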
tim23-1 inh = inhibits growth of tim23-1 mutant yeast; inhibition, % at 20 µM; S. cerevisiae tim23-1 growth, BacTiter-Glo luminescence, 24 h; actives 1.3% (n = 330,000); AID 463212;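 active = growth inhibition of the mutant yeast at or above 50%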;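 also: temperature-sensitive mutant grown at 25 °C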
NALP3 yeast inh = blocks the NALP3 inflammasome reconstituted in yeast. Yeast reconstituted NLRP3/ASC/caspase-1, beta-gal luminescence, 24 h. inhibition, % at 10 µM. actives 0.39% (n = 330,000). AID 2825;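 active = inhibition of 50% or more; inactive = inhibition below 50%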
tim23-1 conf = tim23-1 yeast growth inhibition, confirmed. shares compounds with tim23-1 inh. S. cerevisiae tim23-1 growth, BacTiter-Glo luminescence, 24 h. inhibition, % at 20 µM. actives 83% (n = 4,400). AID 463218;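 active = inhibition above about 39% in either of two replicate wells at 20 µM, limit read from the data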;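 also: temperature-sensitive tim23-1 mutant grown at 25 °C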
Hits are given with their value; - = inactive; . = not tested or not shown.

SMILES | TIM10 inh | tim10-1 inh | NALP1 inh | PfHsp90 yeast 2 | tim23-1 inh | NALP3 yeast inh | tim23-1 conf
O=C(O)c1ccc(N=Cc2c(O)ccc3oc4c(c23)CCCC4)cc1 | - | - | - | - | 66 | - | 71
Cc1ccc(SCC(=O)OCC(=O)N(CC(C)C)c2c(N)n(Cc3ccccc3)c(=O)[nH]c2=O)c(C)c1 | - | - | . | . | - | - | .
COc1ccccc1-c1sc2ccccc2c1-c1ccc(OCCN2CCCCC2)cc1 | - | - | . | - | 52 | . | -
Cc1ccc(N2CC(C(=O)NC3CCC(C)CC3)CC2=O)cc1 (stereo not given) | - | - | - | - | - | - | .
CCc1nc2ccccc2[nH]c1=O | - | - | - | - | - | - | .
Cc1ccc(NC(=O)c2ccc(-n3cccn3)c([N+](=O)[O-])c2)cc1 | - | - | - | - | - | - | .
S=C(NCCCN1CCN(CCCNC(=S)NC2CCCCC2)CC1)NC1CCCCC1 | . | . | . | - | . | . | .
O=c1c(Cl)c(Nc2cccc(Cl)c2)cnn1-c1nc2ccccc2s1 | - | - | - | - | - | - | .
CC1(C)Cc2ccccc2-c2nc(NN)[nH]c(=O)c21 | - | - | - | - | 51 | - | -
C[C@H]1CN(S(=O)(=O)c2ccc3c(c2)OCCO3)CCN1S(=O)(=O)c1c(F)cccc1F | - | - | . | - | 51 | - | -
N#C/C(=C\c1ccc(Cl)cc1)C(=O)NC1CC1 | - | - | . | - | 56 | - | 52
COC(=O)c1ccc2nc(NC(=O)C3CC3)sc2c1 | - | - | - | - | 51.3 | - | 50.4
CC(=O)Nc1ccc(NC(=O)C(C)OC(=O)/C=C/c2cnc3ccccc3n2)cc1 (stereo not given) | - | - | . | - | - | - | .
OC[C@@H]1CC[C@@H](Cc2ccc(-c3ccccc3)cc2)O1 | - | - | . | - | 53 | . | -
CC(=O)N1c2ccc(F)c(F)c2C[C@H]1C | - | - | . | - | - | - | .
Cc1ccc(S(=O)(=O)CNC(=O)c2ccccc2)cc1 | - | - | - | - | - | - | .
CC12CCC(c3c(C(=O)Nc4nccs4)nn(-c4ccccc4)c31)C2(C)C (stereo not given) | - | - | - | - | 59.2 | - | 56.6
NC(=S)N/N=C/c1ccc(-c2ccccc2)o1 | - | - | - | - | - | - | .
Cc1ccc(C)c(-c2csc(N/N=C/c3ccco3)n2)c1 | - | - | - | - | 56 | - | 39
COc1cccc(-c2ccc3ncnc(NCc4cccs4)c3c2)c1 | - | - | . | - | 52 | - | 43
O=S(=O)(Nc1cccc(-c2nc3cccnc3s2)c1)c1ccc2c(c1)OCCO2 | - | - | - | - | 58 | - | 52
Cc1ccc(/C=N/NC(=O)c2csc3c2CCCC3)cc1 | - | - | - | . | 63 | - | 59
O=C(Nc1ccc(N2CCN(C(=O)c3cccs3)CC2)cc1)c1ccc(Br)o1 | - | - | . | - | 55 | - | 54
COCCNC(=O)c1cc2c3ccccc3n(C)c2s1 | - | - | - | . | - | - | .
CC(NC(=O)/C=C/c1cnc2ccccc2n1)C12CC3CC(CC(C3)C1)C2 (stereo not given) | - | - | . | - | 59.6 | - | 50.0
SMILES | TIM10 inh | tim10-1 inh | NALP1 inh | PfHsp90 yeast 2 | tim23-1 inh | NALP3 yeast inh | tim23-1 conf
Cn1c(CNC(=O)CNC(=O)c2ccc(F)cc2)cc(=O)n(C)c1=O | - | - | - | - | - | - | .
CC1(CO)COC2(OC1)C(=O)Nc1ccccc12 (stereo not given) | - | - | . | - | - | - | .
O=C(COC(=O)c1cc(=O)[nH]c(=O)[nH]1)Nc1cccc(S(=O)(=O)N2CCOCC2)c1 | - | - | - | - | - | - | .
Cc1nn(-c2ccccc2)c2c1C(c1cccs1)C(C#N)=C(N)O2 (stereo not given) | - | - | - | - | 61 | - | 60
N#CC1=C(N)c2ccccc2CC12CCCCC2 | - | - | - | - | 51 | - | 41
C[C@H]([C@H](O)c1ccccc1)N(C)C(=O)CN | - | - | - | - | - | - | .
CC(C)n1cc(NC(=O)c2cc(-c3ccccc3)on2)cn1 | - | - | - | - | 55.0 | - | 53.5
Cc1cc(C(F)(F)F)nc(SCC(=O)NC2CCCCC2)n1 | - | - | - | - | - | - | .
COc1ccc(N2CCOCC2)c(NC(=O)c2ccc(Br)o2)c1 | - | - | - | - | 52 | - | 39
CC(C)C[C@@H](CNCC(=O)[C@H](C)NC(=O)c1[nH]cnc1C(=O)N[C@H](CN)CC(C)C)NC(=O)c1nc[nH]c1C(=O)N[C@@H](C)C(=O)O | . | . | . | - | . | . | .
NC(=S)N/N=C/c1ccc(-c2ccc(Cl)c(Cl)c2)o1 | - | - | - | - | 58 | - | 60
NC(=S)N/N=C/c1cccc(/C=N/NC(N)=S)c1 | - | - | - | - | - | - | .
COC(=O)[C@@H](NCc1cccc(CN[C@H](C(=O)OC)c2ccccc2)c1)c1ccccc1 | - | - | - | . | - | - | .
O=C(CCc1nc2ccccc2[nH]c1=O)OCC(=O)c1ccc(Cl)cc1 | - | - | - | - | - | - | .
O=C(NCc1cccnc1)c1ccc(Br)s1 | - | - | . | - | - | - | .
Fc1ccccc1Sc1ccccc1CNC1=NCCN1 | - | - | - | - | - | - | .
O=C(N=C1SC2CS(=O)(=O)CC2N1c1ccc(Cl)c(Cl)c1)C1CCCO1 (stereo not given) | - | - | - | - | - | - | .
Cc1cnn(-c2nc(-c3ccccc3)cc(-c3ccccc3)n2)c1 | - | - | - | - | 52 | - | 56
Cc1ccccc1OCCCSc1nc2ccccc2[nH]1 | - | - | - | - | 68 | - | 64
Nc1nc(SCc2ccccc2Cl)c2ncn(C3OC(CO)C(O)C3O)c2n1 (stereo not given) | . | . | . | - | . | . | .
NC(=O)N/N=C/c1ccc2cccc(OCc3ccccc3)c2n1 | - | - | - | . | - | - | .
CCc1nc2sc3c(c2c(=S)[nH]1)CC(C)(C)OC3 | - | - | - | - | - | - | .
CC(C)CN(C(=O)COC(=O)CCCc1c[nH]c2ccccc12)c1c(N)n(Cc2ccccc2)c(=O)[nH]c1=O | - | - | - | - | - | - | .
CCOc1ccc(NC(=O)c2ccccc2CO)cc1 | - | - | - | - | 58 | - | -
CCN(CC)c1ccc(N=Cc2ccccc2[N+](=O)[O-])cc1 | - | - | - | - | - | - | .
SMILES | TIM10 inh | tim10-1 inh | NALP1 inh | PfHsp90 yeast 2 | tim23-1 inh | NALP3 yeast inh | tim23-1 conf
c1ccc(-c2sc3ccccc3c2-c2ccc(OCCN3CCCC3)cc2)cc1 | - | - | . | - | 61 | - | 42
CCN1CCCc2cc(CN(CCN3CCOCC3)C(=S)Nc3cc(F)cc(F)c3)ccc21 | - | - | - | - | - | - | .
Cc1ccc(CS(=O)(=O)c2cn(CC(=O)Nc3ccon3)c3ccccc23)cc1 | - | - | . | - | - | - | .
CCc1ccccc1N(C(=O)c1ccco1)C(C(=O)NC1CCCC1)c1cccnc1 (stereo not given) | - | - | - | - | - | - | .
Cc1cc2oc(=O)cc(CN3CCOCC3)c2c(C)c1Cl | - | - | - | - | - | - | .
CC1Cc2ccccc2N1C(=O)Cn1cnc2c1c(=O)n(C)c(=O)n2C (stereo not given) | - | - | - | - | - | - | .

Screening results deposited in PubChem BioAssay by several laboratories.
